About 7,900 targets were measured; listed, in parts, are those with a hit and a random draw of the rest. About 0.6% of all pairs of compound and target were hits. Values without a mark were called inactive.
Tests used:
Experiment in all cases: log2 fold change, soluble protein after heating vs DMSO (PISA); higher = thermal stabilisation; K562 cells, 10 uM, 30 min; active = over 0.2 and 3.5 SD of the protein, either way, in both replicates (recomputed)
erlotinib = compound: C#Cc1cccc(Nc2ncnc3cc(OCCOC)c(OCCOC)cc23)c1 [erlotinib]
Procedure, shortened: (§1)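 Thermal stability values are relative to control samples and come from duplicates. They are expressed as log2 fold changes. For measurement, K562 cells (2×10^6 cells/mL) received 10 μM compound for 30 min, and aliquots were heated for 3 min over 48°C-58°C, pooled, and extracted at 4°C in PBS with 0.5% NP-40. Soluble protein, the supernatant after 21,000xg for 90 min, was quantified by TMTpro 16plex LC-MS/MS with equalised channel sums.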

[1] = compound: C/C(=N\NC(=O)C1=CC(=CC=C1)S(=O)(=O)N2CCOCC2)/C3=C(C=CC(=C3)Cl)O
Procedure, shortened: as §1

[2] = compound: C1=CC(=C(C=C1Cl)C2=NC3=NC=CN=C3C(=N2)NC4=CC=NC=C4)F
Procedure, shortened: as §1

[3] = compound: C1=CC(=CC=C1C2=NC3=C(N2)C=C(C=C3)C(=O)N)OC4=CC=C(C=C4)Cl
Procedure, shortened: as §1

[4] = compound: C1=CC2=C(C=CC(=C2)/C=C\3/C(=O)NC(=NCC4=CC=CS4)S3)N=C1
Procedure, shortened: as §1

[5] = compound: C1=CC2=NC=CN=C2C=C1/C=C/3\C(=O)NC(=O)S3
Procedure, shortened: as §1

[6] = compound: C1=CC=C(C=C1)C2=NC(=C(N2)C3=CC=NC=C3)C4=CC(=C(C=C4)Cl)O
Procedure, shortened: as §1

[7] = compound: C1CCN(C1)C(=O)NC2=CC=CC(=C2)NC3=NC=C(C(=N3)NCCC4=CN=CN4)Br
Procedure, shortened: as §1

[8] = compound: C1CN(CCC1(CC2=CC=C(C=C2)Cl)N)C3=NC=NC4=C3C=CN4
Procedure, shortened: as §1

IRAK-1-4 Inhibitor I = compound: C1COCCN1CCN2C3=CC=CC=C3N=C2NC(=O)C4=CC(=CC=C4)[N+](=O)[O-] [IRAK-1-4 Inhibitor I]
Procedure, shortened: as §1

ibrutinib = compound: C=CC(=O)N1CCC[C@@H](n2nc(-c3ccc(Oc4ccccc4)cc3)c3c(N)ncnc32)C1 [ibrutinib]
Procedure, shortened: as §1

[9] = compound: CC(=O)c1cnc2ccc(-c3cc(Cl)c(O)c(Cl)c3)nc2c1N[C@H]1CC[C@H](CN(C)C)CC1
Procedure, shortened: as §1

ralimetinib = compound: CC(C)(C)Cn1c(N)nc2ccc(-c3[nH]c(C(C)(C)C)nc3-c3ccc(F)cc3)nc21 [ralimetinib]
Procedure, shortened: as §1

[10] = compound: CC(C)(O)CC(=O)NCCn1ccc2ncnc(Nc3ccc(Oc4cccc(C(F)(F)F)c4)c(Cl)c3)c21
Procedure, shortened: as §1

[11] = compound: CC(C)C1=C2N=C(C=C(N2N=C1)NCC3=CC=CC=C3)NCCCCCCN
Procedure, shortened: as §1

[12] = compound: CC(C)C[C@@H](C=O)NC(=O)[C@H](CC(C)C)NC(=O)[C@H](CC(C)C)NC(=O)OCc1ccccc1
Procedure, shortened: as §1

pinometostat = compound: CC(C)N(C[C@H]1O[C@@H](n2cnc3c(N)ncnc32)[C@H](O)[C@@H]1O)[C@H]1C[C@@H](CCc2nc3cc(C(C)(C)C)ccc3[nH]2)C1 [pinometostat]
Procedure, shortened: as §1

[13] = compound: CC1=C(C2=C(C=C1)C(=O)C3=CC=CC=C3N2CCCN)C
Procedure, shortened: as §1

[14] = compound: C1=CC=C2C(=C1)C3=NNC4=CC=CC(=C43)C2=O
Procedure, shortened: as §1

[15] = compound: CC1=C(C(CC(=O)N1)C2=CC=C(C=C2)C(F)(F)F)C(=O)NC3=C(C=C4C(=C3)C=NN4)F
Procedure, shortened: as §1

UniProt Q8N357, sequence (Q8N357 whole entry, looked up): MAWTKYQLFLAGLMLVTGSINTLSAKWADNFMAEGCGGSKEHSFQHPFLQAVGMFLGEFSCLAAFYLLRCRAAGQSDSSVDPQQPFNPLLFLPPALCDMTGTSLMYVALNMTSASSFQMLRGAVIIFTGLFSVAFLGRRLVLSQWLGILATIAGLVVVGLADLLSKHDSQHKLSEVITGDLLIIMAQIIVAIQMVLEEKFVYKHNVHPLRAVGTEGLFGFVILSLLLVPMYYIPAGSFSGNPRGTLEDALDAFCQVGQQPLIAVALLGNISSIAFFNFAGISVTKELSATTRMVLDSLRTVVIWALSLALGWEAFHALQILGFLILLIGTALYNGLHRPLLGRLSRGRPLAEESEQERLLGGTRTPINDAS
UniProt P56962, sequence (P56962 whole entry, looked up): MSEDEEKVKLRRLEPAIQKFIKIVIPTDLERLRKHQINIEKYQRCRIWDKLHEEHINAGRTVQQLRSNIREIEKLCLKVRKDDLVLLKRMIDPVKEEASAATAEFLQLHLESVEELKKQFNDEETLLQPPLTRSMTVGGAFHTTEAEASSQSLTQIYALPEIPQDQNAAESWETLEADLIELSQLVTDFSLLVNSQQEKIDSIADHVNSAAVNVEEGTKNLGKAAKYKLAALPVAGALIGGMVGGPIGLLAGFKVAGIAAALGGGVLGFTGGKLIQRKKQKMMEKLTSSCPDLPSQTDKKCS
UniProt Q9P289, sequence (Q9P289 whole entry, looked up): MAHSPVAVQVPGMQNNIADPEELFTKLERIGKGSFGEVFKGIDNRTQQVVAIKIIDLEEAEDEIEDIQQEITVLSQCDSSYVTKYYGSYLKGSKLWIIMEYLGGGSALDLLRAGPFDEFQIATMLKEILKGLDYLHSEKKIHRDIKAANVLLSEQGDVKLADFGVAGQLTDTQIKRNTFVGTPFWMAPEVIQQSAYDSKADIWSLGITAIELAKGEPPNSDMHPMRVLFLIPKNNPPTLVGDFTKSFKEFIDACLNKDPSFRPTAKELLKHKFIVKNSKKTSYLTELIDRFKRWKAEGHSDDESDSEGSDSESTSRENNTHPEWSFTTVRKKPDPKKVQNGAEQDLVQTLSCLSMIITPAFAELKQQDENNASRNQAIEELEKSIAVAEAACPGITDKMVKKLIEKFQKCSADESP
UniProt Q4KMP7, sequence (Q4KMP7 whole entry, looked up): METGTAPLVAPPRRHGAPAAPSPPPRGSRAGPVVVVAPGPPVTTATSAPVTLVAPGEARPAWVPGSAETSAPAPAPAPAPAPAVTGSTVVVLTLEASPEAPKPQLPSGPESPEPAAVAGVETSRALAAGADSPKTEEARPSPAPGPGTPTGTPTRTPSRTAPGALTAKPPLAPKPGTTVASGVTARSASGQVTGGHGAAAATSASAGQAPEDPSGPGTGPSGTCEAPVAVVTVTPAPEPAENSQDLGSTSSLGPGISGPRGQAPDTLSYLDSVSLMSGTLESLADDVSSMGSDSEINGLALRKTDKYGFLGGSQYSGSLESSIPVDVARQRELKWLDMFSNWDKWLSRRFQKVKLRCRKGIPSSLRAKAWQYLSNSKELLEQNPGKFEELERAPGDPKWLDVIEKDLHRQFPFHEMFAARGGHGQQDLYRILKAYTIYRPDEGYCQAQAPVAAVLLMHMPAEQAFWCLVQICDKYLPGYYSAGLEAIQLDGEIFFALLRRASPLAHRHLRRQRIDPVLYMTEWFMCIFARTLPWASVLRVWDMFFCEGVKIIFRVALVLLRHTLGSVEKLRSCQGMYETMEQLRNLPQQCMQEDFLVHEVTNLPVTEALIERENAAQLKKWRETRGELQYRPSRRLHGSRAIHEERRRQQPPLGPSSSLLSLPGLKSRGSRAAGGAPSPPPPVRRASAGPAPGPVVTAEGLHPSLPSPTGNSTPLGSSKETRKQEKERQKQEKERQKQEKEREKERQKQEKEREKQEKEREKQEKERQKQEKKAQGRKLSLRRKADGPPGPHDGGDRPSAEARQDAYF
UniProt P04920, sequence (P04920 whole entry, looked up): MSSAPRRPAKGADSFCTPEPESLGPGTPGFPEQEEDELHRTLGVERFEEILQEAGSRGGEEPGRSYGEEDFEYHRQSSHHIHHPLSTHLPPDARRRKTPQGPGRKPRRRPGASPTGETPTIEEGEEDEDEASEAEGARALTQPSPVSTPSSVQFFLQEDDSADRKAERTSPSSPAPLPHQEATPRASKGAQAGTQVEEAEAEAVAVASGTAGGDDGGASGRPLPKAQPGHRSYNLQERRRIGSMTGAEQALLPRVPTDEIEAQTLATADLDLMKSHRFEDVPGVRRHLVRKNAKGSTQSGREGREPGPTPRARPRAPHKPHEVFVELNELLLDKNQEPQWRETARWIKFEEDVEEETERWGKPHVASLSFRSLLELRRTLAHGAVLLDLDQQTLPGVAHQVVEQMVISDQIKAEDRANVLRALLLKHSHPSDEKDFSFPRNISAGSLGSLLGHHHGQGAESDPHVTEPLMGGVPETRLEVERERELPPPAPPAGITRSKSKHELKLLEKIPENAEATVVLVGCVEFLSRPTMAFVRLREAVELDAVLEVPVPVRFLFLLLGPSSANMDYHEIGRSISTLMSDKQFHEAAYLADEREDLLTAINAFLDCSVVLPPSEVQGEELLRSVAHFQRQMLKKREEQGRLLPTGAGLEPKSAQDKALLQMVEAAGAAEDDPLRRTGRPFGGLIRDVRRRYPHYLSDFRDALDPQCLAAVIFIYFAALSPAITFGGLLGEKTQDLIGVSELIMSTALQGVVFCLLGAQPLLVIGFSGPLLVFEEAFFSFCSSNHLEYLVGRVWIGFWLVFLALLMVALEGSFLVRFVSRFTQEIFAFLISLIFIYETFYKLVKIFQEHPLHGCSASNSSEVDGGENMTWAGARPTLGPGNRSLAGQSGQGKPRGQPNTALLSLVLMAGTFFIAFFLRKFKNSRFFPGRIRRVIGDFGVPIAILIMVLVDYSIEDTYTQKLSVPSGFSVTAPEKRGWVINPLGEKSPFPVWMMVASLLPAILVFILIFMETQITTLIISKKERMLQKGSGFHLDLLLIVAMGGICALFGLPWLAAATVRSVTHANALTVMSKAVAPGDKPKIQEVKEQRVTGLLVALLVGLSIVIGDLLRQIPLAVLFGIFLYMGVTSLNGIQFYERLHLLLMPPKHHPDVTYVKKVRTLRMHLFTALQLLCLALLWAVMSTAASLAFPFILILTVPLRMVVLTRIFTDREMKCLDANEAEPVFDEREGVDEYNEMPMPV
UniProt Q9Y5J6, sequence (Q9Y5J6 whole entry, looked up): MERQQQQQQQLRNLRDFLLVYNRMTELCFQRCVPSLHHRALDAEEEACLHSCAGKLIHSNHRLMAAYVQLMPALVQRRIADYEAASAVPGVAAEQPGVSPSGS
UniProt Q13242, sequence (Q13242 whole entry, looked up): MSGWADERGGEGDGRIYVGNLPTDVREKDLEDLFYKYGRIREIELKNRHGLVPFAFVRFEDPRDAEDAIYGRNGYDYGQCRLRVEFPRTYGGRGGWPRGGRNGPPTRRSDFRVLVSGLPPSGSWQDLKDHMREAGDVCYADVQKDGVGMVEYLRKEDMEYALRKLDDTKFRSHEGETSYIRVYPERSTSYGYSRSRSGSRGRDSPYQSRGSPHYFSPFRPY
UniProt Q92581, sequence (Q92581 whole entry, looked up): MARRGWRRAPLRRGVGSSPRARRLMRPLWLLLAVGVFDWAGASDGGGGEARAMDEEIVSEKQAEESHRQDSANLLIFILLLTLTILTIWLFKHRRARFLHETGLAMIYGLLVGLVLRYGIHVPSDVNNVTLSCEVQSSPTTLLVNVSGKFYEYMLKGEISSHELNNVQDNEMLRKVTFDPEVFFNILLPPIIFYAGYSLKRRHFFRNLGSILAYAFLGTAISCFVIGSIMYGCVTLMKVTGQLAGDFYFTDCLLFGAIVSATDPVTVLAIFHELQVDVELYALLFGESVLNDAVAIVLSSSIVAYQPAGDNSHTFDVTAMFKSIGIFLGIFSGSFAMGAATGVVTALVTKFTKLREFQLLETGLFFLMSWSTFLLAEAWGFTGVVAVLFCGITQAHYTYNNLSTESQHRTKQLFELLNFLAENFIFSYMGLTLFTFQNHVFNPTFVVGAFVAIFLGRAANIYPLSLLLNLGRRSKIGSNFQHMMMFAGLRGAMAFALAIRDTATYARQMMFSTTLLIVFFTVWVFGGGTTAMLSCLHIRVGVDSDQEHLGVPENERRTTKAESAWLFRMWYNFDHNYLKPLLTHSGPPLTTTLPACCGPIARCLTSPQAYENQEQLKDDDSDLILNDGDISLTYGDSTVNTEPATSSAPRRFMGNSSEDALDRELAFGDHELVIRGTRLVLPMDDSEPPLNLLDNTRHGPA
UniProt Q8N0X7, sequence (Q8N0X7 whole entry, looked up): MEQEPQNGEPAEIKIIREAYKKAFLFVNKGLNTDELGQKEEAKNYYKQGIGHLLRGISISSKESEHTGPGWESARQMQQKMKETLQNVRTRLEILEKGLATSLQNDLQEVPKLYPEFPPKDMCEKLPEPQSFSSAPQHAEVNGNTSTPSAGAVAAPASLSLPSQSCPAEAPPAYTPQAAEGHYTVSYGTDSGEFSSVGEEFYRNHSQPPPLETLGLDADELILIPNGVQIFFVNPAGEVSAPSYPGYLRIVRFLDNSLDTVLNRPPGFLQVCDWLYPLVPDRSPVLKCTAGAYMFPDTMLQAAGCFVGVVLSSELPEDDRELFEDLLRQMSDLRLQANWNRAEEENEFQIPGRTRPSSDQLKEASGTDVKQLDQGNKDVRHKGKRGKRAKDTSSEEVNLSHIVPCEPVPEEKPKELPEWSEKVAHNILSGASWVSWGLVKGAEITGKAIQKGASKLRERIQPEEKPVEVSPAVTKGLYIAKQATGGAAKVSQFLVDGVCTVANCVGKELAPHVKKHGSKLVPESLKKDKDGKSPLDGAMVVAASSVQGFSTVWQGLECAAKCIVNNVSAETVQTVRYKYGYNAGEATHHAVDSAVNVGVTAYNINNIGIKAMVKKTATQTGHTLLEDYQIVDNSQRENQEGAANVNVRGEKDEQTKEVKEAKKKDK

Target | log2 fold change (erlotinib) | log2 fold change [1] | log2 fold change [2] | log2 fold change [3] | log2 fold change [4] | log2 fold change [5] | log2 fold change [6] | log2 fold change [7] | log2 fold change [8] | log2 fold change (IRAK-1-4 Inhibitor I) | log2 fold change (ibrutinib) | log2 fold change [9] | log2 fold change (ralimetinib) | log2 fold change [10] | log2 fold change [11] | log2 fold change [12] | log2 fold change (pinometostat) | log2 fold change [13] | log2 fold change [14] | log2 fold change [15]
SYK (UniProt P43405) | 0.06 | 0.144 | -0.019 | 0.038 | 0.031 | -0.095 | 0.131 | -0.042 | 0.074 | -0.192 | 0.056 | -0.277 | 0.241 | -0.1 | 0.128 | 0.048 | 0.19 | -0.425 | – | –
SLC35F6 (UniProt Q8N357) | 0.12 | -0.078 | -0.008 | -0.067 | -0.013 | -0.047 | 0.417 (active) | -0.057 | 0.122 | – | -0.002 | -0.016 | -0.18 | 0.061 | -0.22 | 0.319 | – | 0.078 | -0.024 | -0.177
SPART (UniProt Q8N0X7) | 0.024 | 0.008 | 0.057 | 0.008 | 0.07 | 0.002 | -0.008 | -0.033 | -0.055 | 0.008 | -0.033 | -0.084 | 0.02 | -0.058 | -0.056 | -0.011 | 0.034 | 0.128 | -0.014 | -0.04
TATDN2 (UniProt Q93075) | 0.071 | -0.062 | -0.016 | -0.013 | 0.043 | -0.052 | – | -0.121 | 0.06 | -0.006 | 0.072 | -0.402 (active) | – | 0.102 | 0.058 | – | 0.047 | -0.218 | 0.003 | -0.023
TIAL1 isoform 2 (UniProt Q01085) | 0.013 | -0.004 | 0.002 | 0 | 0.02 | 0.008 | -0.026 | 0.032 | -0.004 | 0.044 | 0.011 | -0.035 | -0.05 | 0.001 | 0.106 | 0.019 | -0.039 | 0.238 (active) | 0.018 | -0.02
STAM2 (UniProt O75886) | -0.026 | 0.081 | 0.036 | -0.031 | 0.022 | 0.01 | 0.002 | -0.047 | -0.025 | 0.033 | 0.008 | -0.018 | 0.034 | 0.038 | -0.131 | 0.018 | 0.014 | 0.004 | -0.006 | -0.063
TBC1D15 isoform 3 (UniProt Q8TC07) | -0.007 | 0.075 | 0.024 | -0.029 | 0.059 | 0.067 | 0.029 | 0.016 | -0.048 | 0.235 | -0.021 | 0.009 | 0.041 | -0.082 | -0.326 (active) | 0.012 | 0.056 | -0.01 | -0.035 | 0
SLC4A2 (UniProt P04920) | 0.015 | 0.073 | -0.062 | 0.047 | 0.076 | 0.047 | 0.043 | -0.023 | 0.002 | 0.022 | -0.024 | -0.015 | 0.003 | -0.07 | -0.165 | 0.143 | 0.054 | 0.01 | -0.026 | 0.042
SRSF9 (UniProt Q13242) | -0.084 | -0.4 | -0.721 (active) | 0.138 | -0.211 | 0.052 | -0.087 | – | – | -0.094 | 0.106 | -0.13 | 0.199 | 0.219 | 0.019 | 0.171 | 0.29 | – | -0.229 | -0.011
TIMM10B (UniProt Q9Y5J6) | 0.299 | 0.135 | 0.191 | -0.189 | 0.216 | 0.048 | 0.042 | -0.143 | -0.051 | – | -0.008 | -0.231 | 0 | -0.07 | -0.197 | -0.126 | – | 0.089 | 0.543 | 0.017
TBC1D10B (UniProt Q4KMP7) | -0.013 | 0.063 | -0.018 | 0.039 | -0.008 | 0.036 | -0.033 | -0.024 | -0.033 | -0.001 | 0.025 | -0.342 (active) | 0.009 | -0.006 | -0.027 | 0.021 | 0.063 | 0.057 | -0.109 | -0.015
SLC9A6 isoform 2 (UniProt Q92581) | -0.024 | 0.014 | 0.053 | 0.026 | -0.009 | 0.029 | -0.04 | -0.013 | 0.031 | 0.052 | 0.024 | 0.005 | -0.056 | -0.02 | 0.038 | 0.042 | 0.083 | 0.023 | -0.056 | 0.021
TBC1D5 isoform 2 (UniProt Q92609) | 0.019 | 0.111 | -0.03 | -0.041 | 0.044 | 0.032 | -0.049 | -0.003 | -0.078 | -0.022 | -0.01 | -0.009 | 0.023 | -0.179 | -0.325 (active) | 0.076 | 0.003 | 0.02 | 0.027 | 0.01
STX17 (UniProt P56962) | 0.206 | 0.003 | 0.124 | 0.015 | 0.041 | 0.016 | -0.01 | -0.004 | 0.027 | -0.062 | 0.002 | 0.031 | 0.037 | -0.063 | -0.235 | 0.028 | 0.006 | 0.138 | 0.059 | 0.062
STK26 (UniProt Q9P289) | 0.058 | -0.014 | 0.195 | -0.014 | -0.008 | 0.124 | -0.015 | 0.023 | 0.02 | 0.03 | -0.272 (active) | -0.344 (active) | -0.022 | -0.081 | -0.071 | 0.03 | -0.019 | -0.07 | -0.08 | 0.022
STK11IP (UniProt Q8N1F8) | 0.025 | 0.152 | -0.079 | -0.243 | 0.094 | 0.006 | – | 0.042 | -0.01 | -0.248 | 0.027 | -0.02 | – | -0.131 | -0.932 (active) | – | 0.168 | -0.183 | -0.062 | 0.1

From the supplement of paper PMC10849652
